Values without a mark were called inactive. Results filed as inconclusive are left out. Calls of active or inactive are those of the source. Unless noted, calls come from the whole dose curve; as a rule, active = well fitted curve in either direction with a large enough effect (not every such curve was filed as active); inconclusive = small, poorly fitted or top-dose-only effect, or another doubt; inactive = flat fitted curve, though single readings scatter.
Assays:
[1] = target: Lysosomal acid glucosylceramidase (Homo sapiens) (UniProt P04062); assay: Glucocerebrosidase-p2 (AID 348; in the data active = potency below about 10 µM; note: potency is the fitted concentration of half-maximal effect); conditions: purified GBA, blue fluorogenic substrate, 40 min
Sequence of Lysosomal acid glucosylceramidase (Homo sapiens) (P04062 whole entry, looked up): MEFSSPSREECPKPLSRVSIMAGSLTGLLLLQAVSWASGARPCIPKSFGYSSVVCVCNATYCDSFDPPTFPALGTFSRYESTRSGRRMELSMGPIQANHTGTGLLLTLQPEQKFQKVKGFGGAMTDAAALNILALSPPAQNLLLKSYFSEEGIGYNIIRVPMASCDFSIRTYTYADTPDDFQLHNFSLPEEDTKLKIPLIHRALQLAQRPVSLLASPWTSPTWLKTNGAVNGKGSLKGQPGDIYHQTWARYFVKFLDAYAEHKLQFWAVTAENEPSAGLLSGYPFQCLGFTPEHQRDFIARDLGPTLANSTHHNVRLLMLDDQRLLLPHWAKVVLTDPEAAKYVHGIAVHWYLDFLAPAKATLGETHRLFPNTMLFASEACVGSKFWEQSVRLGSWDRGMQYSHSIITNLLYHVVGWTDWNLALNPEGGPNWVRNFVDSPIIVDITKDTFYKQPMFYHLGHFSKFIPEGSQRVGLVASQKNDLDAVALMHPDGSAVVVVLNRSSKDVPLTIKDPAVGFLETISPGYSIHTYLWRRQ
Summary of the method: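 Normal human glucocerebrosidase (0.2 nM) with blue fluorogenic substrate (80 uM final) in citrate/phosphate pH 5.9 with 10mM sodium taurocholate, 0.01% tween-20; 40 min RT, NaOH/glycine stop; fluorescence Ex 365/Em 440; AC50 from a titration from 0.6 nM upwards.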

[2] = AP1 Signaling Pathway (AID 357); conditions: ME-180 AP-1-bla reporter, EGF-induced, beta-lactamase ratio, 5 h; at 7.69 µM (top of the series) unless noted;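 note: ME-180 reporter cells stimulated with EGF at its EC50 level; % is set by controls: 0 for no effect and ±100 for the full control effect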
Summary of the method: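 Modulation of EGF-driven AP-1 transcription was assessed with a beta-lactamase reporter in ME-180 cells. Compound and EC50 EGF were co-incubated 5 hours at 37 °C before 2.5-hour CCF4 loading at room temperature and dual-emission reading.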

[3] = target: Cytochrome P450 1A2 (Homo sapiens) (UniProt P05177); assay: p450-cyp1a2 (AID 410; calls by dose curve; note: potency is the fitted concentration of half-maximal effect;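 for activity change, negative = inhibition: -100% = full effect of reference inhibitor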); conditions: recombinant CYP1A2, luciferin-ME demethylation, luminescence; series mostly up to 11.4 µM
Sequence of Cytochrome P450 1A2 (Homo sapiens) (P05177 whole entry, looked up): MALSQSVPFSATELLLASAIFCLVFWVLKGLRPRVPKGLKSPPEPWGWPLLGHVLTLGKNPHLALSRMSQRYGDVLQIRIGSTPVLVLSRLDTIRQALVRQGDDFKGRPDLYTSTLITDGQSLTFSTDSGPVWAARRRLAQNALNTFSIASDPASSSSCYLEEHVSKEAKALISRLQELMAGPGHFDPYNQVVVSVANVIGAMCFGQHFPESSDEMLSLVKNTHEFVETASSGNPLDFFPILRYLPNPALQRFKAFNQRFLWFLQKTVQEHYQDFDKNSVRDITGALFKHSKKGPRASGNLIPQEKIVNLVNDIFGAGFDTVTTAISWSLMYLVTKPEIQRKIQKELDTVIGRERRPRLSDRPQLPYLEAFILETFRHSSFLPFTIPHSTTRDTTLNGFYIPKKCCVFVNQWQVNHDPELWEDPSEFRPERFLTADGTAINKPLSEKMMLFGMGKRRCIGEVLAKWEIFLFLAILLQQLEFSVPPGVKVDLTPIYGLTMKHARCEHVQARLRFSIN
Summary of the method: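 Luminescent demethylation readout: Luciferin-ME (100uM, equal to Km) turned over by 20nM CYP1A2 for 60 min at room temperature after NADPH regeneration addition, following 10 min compound preincubation. Normalization used 57 uM furafylline as full inhibition.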

[4] = NFAT Signaling Pathway (AID 444); conditions: Jurkat NFAT-bla M1, carbachol, beta-lactamase ratio, 5 h; at 7.69 µM (top of the series) unless noted;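 note: carbachol stimulus at about its EC50 of 1 µM final; % is set by controls: 0 for no effect and ±100 for the full control effect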
Summary of the method: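 Jurkat cells with NFAT-driven β-lactamase reporter and co-expressed M1 receptor, stimulated with carbachol (final 1 uM, ~EC50), compound titration, 5 h at 37 °C. CCF4 loaded 1 h at RT; 460/530 nm ratio gave %activity and AC50.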

[5] = Stat Signaling Pathway (AID 446); conditions: ME-180 (cervical carcinoma) SIE beta-lactamase reporter, IL-6 stimulated, 5 h; at 7.69 µM (top of the series) unless noted;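 note: ME-180 cervical cancer cells given 40 pM IL-6 alongside compound; SIE-controlled beta-lactamase reporter measured as 460/530 nm FRET emission ratio; % is set by controls: 0 for no effect and ±100 for the full control effect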
Summary of the method: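 FRET read-out (405 nm excitation, 460/530 nm emission) of a beta-lactamase reporter under a STAT-inducible element in ME-180 cervical carcinoma cells. Cells with compound receive 40 pM IL-6 for 5 h. Values are normalised to AC90 stimulation and AC90 JAK-inhibitor controls.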

[6] = target: Glucocorticoid receptor (Homo sapiens) (UniProt P04150); assay: GR-GFP Redistribution (AID 450;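 active = compounds whose dose series gives a full or clear partial fitted curve of increased nuclear translocation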; note: potency is the fitted concentration of half-maximal effect); conditions: U2OS GR-GFP nuclear translocation, laser cytometry, 2 h
Sequence of Glucocorticoid receptor (Homo sapiens) (P04150 whole entry, looked up, the tested form may be a part): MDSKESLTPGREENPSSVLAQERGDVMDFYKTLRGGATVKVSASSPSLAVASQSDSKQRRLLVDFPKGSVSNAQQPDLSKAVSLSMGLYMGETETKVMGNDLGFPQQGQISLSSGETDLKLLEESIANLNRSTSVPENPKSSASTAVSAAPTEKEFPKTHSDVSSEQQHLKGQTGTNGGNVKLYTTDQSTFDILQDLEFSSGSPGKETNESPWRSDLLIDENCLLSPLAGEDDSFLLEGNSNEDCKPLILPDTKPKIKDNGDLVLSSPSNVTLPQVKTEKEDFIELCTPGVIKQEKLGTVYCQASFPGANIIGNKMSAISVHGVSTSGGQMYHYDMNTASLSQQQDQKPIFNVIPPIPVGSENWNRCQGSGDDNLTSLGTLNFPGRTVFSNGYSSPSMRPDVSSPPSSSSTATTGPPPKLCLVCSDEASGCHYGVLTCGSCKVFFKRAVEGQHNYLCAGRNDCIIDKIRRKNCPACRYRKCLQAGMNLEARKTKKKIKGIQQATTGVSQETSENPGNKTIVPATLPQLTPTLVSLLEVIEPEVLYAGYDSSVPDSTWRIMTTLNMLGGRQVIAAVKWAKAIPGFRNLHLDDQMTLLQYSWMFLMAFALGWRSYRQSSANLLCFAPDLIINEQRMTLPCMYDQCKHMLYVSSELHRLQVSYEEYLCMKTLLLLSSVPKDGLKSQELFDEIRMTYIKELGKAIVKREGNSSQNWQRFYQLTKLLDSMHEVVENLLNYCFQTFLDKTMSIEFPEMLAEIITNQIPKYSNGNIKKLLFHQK

[7] = target: Glucocorticoid receptor (Homo sapiens) (UniProt P04150); assay: GR-EFC Redistribution (AID 451; calls by dose curve; note: potency is the fitted concentration of half-maximal effect); conditions: CHO-K1 GR-EFC translocation, beta-gal luminescence, 2 h
Summary of the method: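 CHO-K1 cells expressing nuclear EA and GR-ED fragments of b-gal; compounds titrated up to 46 uM final, 2 h at 37 C. GR nuclear translocation read as complemented b-gal luminescence after 1 h RT detection.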

[8] = target: Mitogen-activated protein kinase 10 (Mus musculus) (UniProt Q61831); assay: JNK3 AlphaScreen Assay (AID 530); conditions: JNK3 lysate, c-Jun phosphorylation; series mostly up to 11.4 µM;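 note: kinase came from lysate of stimulated human HepG2 cells; signal reports phosphorylation of biotinylated GST-cJun 1-79 at Ser73 with 10 µM ATP; % is set by controls: 0 for no effect and ±100 for the full control effect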
Summary of the method: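 Activity was read by AlphaScreen after JNK3-containing HepG2 lysate (cytokine pre-activated) phosphorylated biotinylated GST-cJun with 10 uM ATP at room temperature. Phospho-Ser73 cJun antibody with Protein-A acceptor beads provided detection.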

[9] = target: 3',5'-cyclic-AMP phosphodiesterase 4B (Homo sapiens) (UniProt Q07343); assay: qHTS Assay for Inhibitors of PDE-IV (AID 607; active = well fitted activation curve with a large enough effect in the main read-out, with a control signal flat, not every such curve was filed as active; note: % of control where 0% means no effect); conditions: HEK293 ACTOne CNG channel cells, membrane potential fluorescence; series mostly up to 22.9 µM
Sequence of 3',5'-cyclic-AMP phosphodiesterase 4B (Homo sapiens) (Q07343 whole entry, looked up): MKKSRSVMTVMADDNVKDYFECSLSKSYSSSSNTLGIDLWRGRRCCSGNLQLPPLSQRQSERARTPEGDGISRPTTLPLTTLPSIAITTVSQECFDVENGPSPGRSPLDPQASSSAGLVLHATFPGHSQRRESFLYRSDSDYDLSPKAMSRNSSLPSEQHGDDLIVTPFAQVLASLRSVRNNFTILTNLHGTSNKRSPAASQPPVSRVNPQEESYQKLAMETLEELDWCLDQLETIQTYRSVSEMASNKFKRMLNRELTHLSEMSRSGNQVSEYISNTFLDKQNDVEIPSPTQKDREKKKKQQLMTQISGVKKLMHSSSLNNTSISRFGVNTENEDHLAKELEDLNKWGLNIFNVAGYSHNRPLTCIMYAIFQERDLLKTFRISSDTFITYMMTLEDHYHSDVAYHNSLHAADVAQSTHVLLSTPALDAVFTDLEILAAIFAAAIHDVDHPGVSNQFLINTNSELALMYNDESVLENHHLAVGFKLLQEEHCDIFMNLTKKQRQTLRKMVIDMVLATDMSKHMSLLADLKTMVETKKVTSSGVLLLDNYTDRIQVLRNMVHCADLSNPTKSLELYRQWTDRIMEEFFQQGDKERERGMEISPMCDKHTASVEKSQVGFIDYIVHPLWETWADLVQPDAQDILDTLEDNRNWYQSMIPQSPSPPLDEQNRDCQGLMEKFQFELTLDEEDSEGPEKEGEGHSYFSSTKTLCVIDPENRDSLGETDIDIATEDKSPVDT
Summary of the method: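 Cell-based read-out of cAMP via a modified cyclic nucleotide-gated channel and membrane potential dye (535/590 nm) in HEK293 cells expressing PDE4 endogenously. Compounds tested up to 22.9 uM final; 100 uM RO 20-1724 reference.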

SMILES | Potency [1] [µM] | activity change, negative = inhibition [2] [%] | Potency [3] | activity change, negative = inhibition [4] [%] | activity, negative = inhibition [5] [%] | Potency [6] [µM] | Potency [7] [µM] | Potency [8] | Potency [9] | activity change, negative = inhibition [3]
CN(C)CCn1c(CO)nc2c1c(=O)n(C)c(=O)n2C | > 11.4 | 1.13 | inactive | 1.85 | 6.5 | > 46 | > 9.22 | inactive | inactive | –
CN(C)CCCCN1CCc2c(n(C)c3ccccc23)C1=O | > 11.4 | 14 | – | 5.6 | 3.15 | > 46 | > 9.22 | inactive | inactive | -14.1% [at 2.29 µM]
CCn1c2ccccc2c2nnc(NCCCO)nc21 | > 11.4 | 7.47 | 1.58 µM (active) | 10.3 | 1 | > 46 | > 9.22 | inactive | inactive | –
c1ccc(CSc2nnc3c4ccccc4c4ccccc4c3n2)cc1 | > 11.4 | 6.19 | 0.2 µM (active) | -12.6 | 1.88 | > 46 | > 9.22 | inactive | inactive | –
O=C(O)CNc1ccc(C(=O)O)cc1 | > 11.4 | -2.61 | inactive | 12.8 | 6.8 | > 46 | > 9.22 | inactive | inactive | –
O=C(O)Cc1c(O)ccc2ccccc12 | > 11.4 | 1.11 | inactive | 12.6 | 7.17 | > 46 | > 9.22 | inactive | inactive | –
CCOC(=O)Nc1nc(-c2ccccc2)c(C)s1 | > 11.4 | -8.11 | 0.2 µM (active) | -9.95 | 1.24 | > 46 | > 9.22 | inactive | inactive | –
O=C(O)c1ccccc1CN1CCC[C@@H](C(=O)O)C1 | > 11.4 | -3.95 | inactive | 12.7 | 8.09 | > 46 | > 9.22 | inactive | inactive | –
O=C(Nc1nn[nH]n1)c1nc(-c2ccccc2)cc(=O)[nH]1 | > 11.4 | 2.85 | 3.98 µM (active) | 0.574 | -4.08 | > 46 | > 9.22 | inactive | inactive | –
CC1=NN(c2ccccc2)C(=O)[C@@H]1N=Nc1ccc(S(N)(=O)=O)cc1 | > 11.4 | 6.08 | 1.26 µM (active) | 9.48 | -4.22 | > 46 | > 9.22 | inactive | inactive | –
Cc1cc(Cc2c(C)c(C)c(Cc3cc(C)cc(C(C)(C)C)c3O)c(C)c2C)c(O)c(C(C)(C)C)c1 | > 11.4 | -8.57 | – | 14.4 | 6.62 | > 46 | > 9.22 | inactive | inactive | 5% [at 2.29 µM]
O=C(O)CSc1nnc2c3ccccc3c3ccccc3c2n1 | > 11.4 | -9.84 | 0.0794 µM (active) | 22.2 | 10.3 | > 46 | > 9.22 | inactive | inactive | –
NCCSCCc1ccccc1 | > 11.4 | -3.04 | 5.01 µM (active) | 3.22 | 4.42 | > 46 | > 9.22 | inactive | inactive | –
CC(=O)[C@@H](C)CCO[C@@]1(C)OCC[C@@H]1C | > 11.4 | 12.4 | inactive | 6.23 | 14.8 | > 46 | > 9.22 | inactive | inactive | –
O=C(O)c1c[nH]c2cc(OCc3ccccc3)ccc2c1=O | > 11.4 | -8.18 | inactive | 5.14 | -8.65 | > 46 | > 9.22 | inactive | inactive | –
Nc1nc2c(c(=O)[nH]1)CN(c1ccc(S(N)(=O)=O)cc1)CN2 | > 11.4 | -2.56 | – | 12 | 1.71 | > 46 | > 9.22 | inactive | inactive | 8.8% [at 2.29 µM]
COCCn1c(=O)c(-c2ccccc2)nc2cnc(Oc3ccccc3)nc21 | > 11.4 | -29.9 | 1.58 µM (active) | -6.49 | -4.14 | > 9.22 | > 46 | inactive | inactive | –
O=C(O)c1ccc(C(=O)Nc2cccc3ccccc23)c(C(=O)O)c1 | > 11.4 | 4.87 | – | 5.96 | 0.708 | > 46 | > 9.22 | inactive | inactive | -6.2% [at 2.29 µM]
O=C1c2cc([N+](=O)[O-])ccc2-c2ccc3c4ccc5c6c(ccc(c7ccc1c2c73)c64)C(=O)c1cc([N+](=O)[O-])ccc1-5 | > 11.4 | 0.115 | 0.794 µM (active) | 21.7 | 9.03 | > 46 | > 9.22 | inactive | inactive | –
C[C@@H](N1CCOCC1)[C@@](O)(c1ccccc1)c1ccccn1 | > 11.4 | 2.55 | – | 12.6 | 4.17 | > 46 | > 9.22 | inactive | inactive | -2.5% [at 2.29 µM]
O=C(CCN1CCOCC1)Nc1ccc(F)cc1F | > 11.4 | -2.63 | inactive | 13.2 | 8.47 | > 46 | > 9.22 | inactive | inactive | –
CC1(C)O[C@H]2[C@@H](O1)[C@@H](On1nnc3ccc(Cl)cc31)O[C@@H]2[C@@H]1COC(C)(C)O1 | > 11.4 | -0.0878 | – | 3.42 | 2.63 | > 46 | > 9.22 | inactive | inactive | -10.9% [at 2.29 µM]
O=C(O)c1ccccc1NCn1c(=S)sc2ccccc21 | > 11.4 | 5.4 | 0.501 µM (active) | 7.61 | -1.41 | > 46 | > 9.22 | inactive | inactive | –
Cc1cc(Cl)ccc1OCC(=O)Nc1nc(N)nc(N)n1 | > 11.4 | 7.35 | – | 1.27 | -6.25 | > 46 | > 9.22 | inactive | inactive | 2.1% [at 2.29 µM]
O=S(=O)(O)c1ccc(-c2nnc(-c3ccccn3)nc2-c2ccc(S(=O)(=O)O)o2)o1 | > 11.4 | 4.23 | inactive | 3.88 | 2.53 | > 46 | > 9.22 | inactive | inactive | –
Cc1nc2cccc([N+](=O)[O-])c2n1CCCN(C)C | > 11.4 | 11.7 | inactive | 12.7 | 9.88 | > 46 | > 9.22 | inactive | inactive | –
CC(C)(C[C@@]1(C)NC(=O)NC1=O)OCc1ccccc1 | > 11.4 | -2.92 | – | -0.038 | 0.608 | > 46 | > 9.22 | inactive | inactive | -12.1% [at 2.29 µM]
O=C(C[N+]1(c2ccccc2)CCOCC1)c1ccccc1 | > 11.4 | -5.21 | 3.98 µM (active) | 11.5 | -5.59 | > 46 | > 9.22 | inactive | inactive | –
O=C(O)c1cc(N=Cc2ccccc2O)cc(C(=O)O)c1 | > 11.4 | -3.29 | inactive | 17.2 | -4.46 | > 46 | > 9.22 | inactive | inactive | –
NCC(=O)Nc1ccccc1 | > 11.4 | 4.23 | 2.51 µM (active) | 1.46 | 4.18 | > 46 | > 9.22 | inactive | inactive | –
